Source: PubChem
Rab9 promoter act: qHTS Assay for Rab9 Promoter Activators; Huh7 Rab9 promoter-luciferase reporter, luminescence, 24 h; Potency, µM (doses to about 9.22 µM), actives largely listed as activators; hit rate 2.8% among 320,000; further: nearly all actives have a fitted effect of over 60% in size
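Huh7 reporter line, Rab9 promoter upstream of luciferase. Compound exposure 24 h at 37 °C in reduced-serum medium with 10% FBS. Read-out: luminescence.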
SMN2 splice enh: qHTS Assay for Enhancers of SMN2 Splice Variant Expression | HEK293 SMN2-luciferase splicing reporter, luminescence, 30-36 h | Potency, µM (doses to about 46.1 µM), hits mostly activators | hit rate 2.8% among 210,000; further: nearly all actives have a fitted effect of over 55% in size
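HEK293 cells carry an SMN2 […]–luciferase reporter in which exon 7 inclusion puts luciferase in frame. Cells were plated 10-12 h before compound addition, then incubated 30-36 h at 37C. ONE-Glo luminescence was read; sodium butyrate at 4.5 mM final served as control.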
NPC1 promoter act: qHTS Assay for NPC1 Promoter Activators; Huh7 NPC1 promoter luciferase reporter, 24 h; Potency, µM (series often up to 9.22 µM), usual class: activators; hit rate 2.4% among 320,000; AID 485313, 2010; further: nearly all actives have a fitted effect of over 60% in size
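Quantitative HTS used a cell-based reporter: Huh7 cells stably bearing the NPC1 promoter upstream of luciferase were treated with compounds for 24 h, and promoter activation was read as luminescence.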
ELG1 genotoxic: qHTS screen for small molecules that induce genotoxicity in human embryonic kidney (HEK293T) cells expressing luciferase-tagged ELG1; Potency, µM (highest dose often 46 µM), most hits filed as activators; HEK293T ELG1-luciferase reporter, luminescence, 16 h; hit rate 1.3% among 330,000; further: nearly all actives have a fitted effect of over 60% in size
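Quantitative HTS format in 1536-well plates. HEK293T ELG1-luciferase reporter cells receive test compound and are incubated 16 hr at 37 °C, 5% CO2; ONE-Glo added, 30 min room temperature, then luminescence read.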
FLuc counter: qHTS profiling assay for firefly luciferase inhibitor/activator using purifed enzyme and Km concentrations of substrates (counterscreen for miR-21 project); Luciferin 4-monooxygenase (Photinus pyralis), P08659; purified FLuc, Km substrates, luminescence inhibition; Potency, µM (series often up to 57.5 µM), hits mostly inhibitors; hit rate 6.9% among 360,000; further: nearly all actives have a fitted effect of over 55% in size
Target sequence (P08659 whole entry, looked up): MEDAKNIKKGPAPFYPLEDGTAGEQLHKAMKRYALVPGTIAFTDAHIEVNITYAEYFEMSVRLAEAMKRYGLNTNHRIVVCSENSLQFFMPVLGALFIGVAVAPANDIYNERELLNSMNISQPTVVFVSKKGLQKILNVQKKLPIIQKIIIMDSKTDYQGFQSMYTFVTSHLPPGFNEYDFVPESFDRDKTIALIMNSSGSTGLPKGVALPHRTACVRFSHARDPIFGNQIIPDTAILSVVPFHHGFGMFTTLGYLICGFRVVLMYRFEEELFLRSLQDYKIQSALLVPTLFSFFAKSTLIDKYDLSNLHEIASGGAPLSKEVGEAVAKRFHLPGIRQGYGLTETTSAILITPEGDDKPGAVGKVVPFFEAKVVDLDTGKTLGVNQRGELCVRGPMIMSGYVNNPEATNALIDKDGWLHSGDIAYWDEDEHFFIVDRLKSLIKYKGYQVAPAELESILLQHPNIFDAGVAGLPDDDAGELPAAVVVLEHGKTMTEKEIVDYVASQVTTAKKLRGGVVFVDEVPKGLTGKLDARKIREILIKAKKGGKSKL
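Purified P. pyralis luciferase (10nM final) with 10uM D-luciferin and 10uM ATP (Km levels) in 50mM Tris acetate pH 7.5, 10mM Mg acetate, 0.01% Tween-20, 0.05% BSA; qHTS 6-point titration, ~60 µM downward; luminescence read.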
Hits are given with their value; . = inactive; ? = inconclusive; / = not tested or not shown; [ ] = another dose, or the depositor's remark. Compounds with a hit are over-represented: about 7.4% of the library has one in this group of screens. The call rests on the fitted dose curve; in most records, active means well fitted curve in the direction sought with a large enough effect; inconclusive means small, poorly fitted or top-dose-only effect, or another doubt; inactive means no such curve, though single readings can be large; an effect the other way counts as inactive or inconclusive.

SMILES	Rab9 promoter act	SMN2 splice enh	NPC1 promoter act	ELG1 genotoxic	FLuc counter
COC(=O)c1cccc(C(=O)Nc2ccc(C)cc2Br)n1	.	?	.	.	10.7µM
Cc1ccc(-n2ncc3c(Nc4ccccc4C)ncnc32)cc1	/	/	/	/	3.38µM
O=C(CSc1ccc(C(F)(F)F)cn1)Nc1ccccc1	.	/	.	.	.
O=C(O)CCSc1nnc(-c2ccc(Cl)cc2Cl)o1	/	.	/	/	0.85µM
COc1cc(/C=N/O)ccc1OCc1ccc(C(=O)O)cc1	0.089µM	0.4µM	?	?	0.054µM
O=C(O)c1cc(-c2ccncc2)nc2ccccc12	/	.[9.22 µM]	/	/	/
O=C(Nc1ccc(C(=O)c2ccc(C(=O)O)c(C(=O)O)c2)cc1)c1ccccc1	.	/	.	.	11µM
COc1ccc2oc(=O)cc(CN3CCN(C(=O)c4ccccc4)CC3)c2c1	/	.	/	/	.
CCc1ccc(S(=O)(=O)c2nnn3c2nc(NC(C)C)c2cc(Cl)ccc23)cc1	/	.	/	/	.
Cc1cccc(N2CCN(C(=O)c3ccc(NC(=O)c4nsc5ccccc45)cc3)CC2C)c1 (stereo not drawn)	/	/	/	/	4.8µM
O=C(Cn1nc(-c2ccccc2)nc(Cc2ccccc2)c1=O)Nc1ccc(Cl)cc1	/	/	/	/	.
Cc1ccc(Oc2ccc(C(=O)NCc3ccncc3)cc2)cc1	.	.	.	.	.
O=C(c1cn(-c2ccccc2)nc1-c1ccc(Cl)s1)N1CCOCC1	.	.	.	.	17µM
COc1ccc2nc(NC(=O)c3cc(S(=O)(=O)N4CCOCC4)ccc3C)sc2c1	.	.	.	.	11µM
COc1ccc(-c2nc3ncccn3c2Br)cc1	2.51µM	/	?	?	15.1µM
COc1ccc(Cn2c(SCC#N)nc3ccc(N4CCOCC4)cc3c2=O)cc1	3.5µM	?	3.5µM	?	?
CCOc1ccc(OCC)c(NC(=O)c2cc(S(=O)(=O)N3CCCC3)cn2C)c1	/	/	/	/	.
Cc1cc(C)c(NC(=O)C2CCN(c3nn4c(=O)cc(C)nc4s3)CC2)c(C)c1	/	.	/	/	.
COc1ccc(/C=C/c2c(-c3ccc(OC)cc3)oc(=O)c3cc(OC)c(OC)cc23)cc1	/	/	/	.	/
Cc1nc(/C(N)=N/OC(=O)c2ccc(Cl)cc2)c(C(F)(F)F)o1	.	/	.	.	7.6µM
COc1ccc(C(=O)Oc2ccc3c(c2)OCO3)cc1OC	.	.	.	.	24µM
Cc1snc2sc(C(=O)c3ccc(Br)cc3)c(N)c12	4µM	?	2.8µM	12µM	.
COC(=O)CC1c2ccccc2C=C(/C=C/c2ccc3c(c2)OCO3)N1C(=O)OC (stereo not drawn)	/	.[9.22 µM]	/	/	/
CCOC(=O)C1CCN(C(=O)c2nn(-c3ccc(OC)c(Cl)c3)c(=O)c3c2c2ccccc2n3C)CC1	/	.	/	/	.
S=C(Nc1ccc(Br)cc1)NC1CCCCC1	.	12.6µM	.	.	10.7µM
SMILES	Rab9 promoter act	SMN2 splice enh	NPC1 promoter act	ELG1 genotoxic	FLuc counter
CN1CCN(c2nc(-c3ccc(Cl)s3)cs2)CC1	?	.	.	.	16.9µM
CSCC(=O)N1CCc2ccc(NC(=O)c3ccccc3Cl)cc2C1	?	/	?	?	16.9µM
Cc1ccccc1NC(=O)CN1C(=O)S/C(=C\c2ccc(-c3cccc(C(=O)O)c3C)o2)C1=O	.[1.84 µM]	11µM	.	.	?
CC(C)CSc1nnc(-c2ccccc2)c(-c2ccccc2)n1	/	.	/	/	.
O=C(N/N=C/c1ccsc1)c1ccc2c(c1)OCO2	2.8µM	/	3.5µM	?	3.4µM
CCC(=O)C1=C(c2ccc(F)cc2)N(C(=O)CC)n2c(nnc2C2CCCCC2)S1	/	/	/	/	.
NCOC(=O)Cc1ccc(Br)cc1	/	.[9.22 µM]	/	/	/
COc1ccc(-c2nc3cc(C(C)C)ccc3o2)cc1NC(=O)COc1ccc(C)cc1C	/	.	/	/	.
CN(C(=O)c1ccccc1C(=O)OCC(=O)c1ccc(F)cc1)c1ccccc1	.	/	.	.	?
Cc1csc(NC(=O)c2sc3nc(-c4cccs4)ccc3c2N)n1	.	.	.	?	3.8µM
C[C@H](CCC(=O)NCC(=O)O)C1CC[C@H]2[C@H]3C(C[C@H](O)[C@]12C)[C@@]1(C)CC[C@@H](O)C[C@H]1C[C@H]3O (stereo partly drawn)	/	.	/	/	/
CCc1cc(=O)oc2c(C)c3c(cc12)CN(CCc1ccccc1)CO3	/	.	/	/	.
N[C@@H](Cc1cccnn1)C(=O)O	/	.[9.22 µM]	/	/	/
O=[N+]([O-])c1ccc(N=Cc2sc3ccccc3c2O)cc1	?	25.1µM	.	8.2µM	?
COc1ccc(Nc2ccnc(Nc3ccc(OC)cc3)n2)cc1	?	.	?	.	7.6µM
COc1cc(OC)c(NC(=O)CCc2nc(-c3ccc(C)cc3)no2)cc1Cl	.	.	.	.	21µM
CCCOc1ccc(/C=N/Nc2cc(N3CCOCC3)ncn2)c(O)c1	.	/	.	.	.
CCc1ccc(NC(=O)CCC(=O)c2ccccc2)cc1	.	/	.	.	13.5µM
Cc1ccc(NC(=O)c2ccccc2C(=O)O)cc1C	/	.[9.22 µM]	/	/	/
Cc1ccc(C)n1-c1ccc(-c2nnco2)cc1	.	.	.	.	.
CCN(Cc1ccccc1)C(=O)Cn1c(=O)n(-c2ccc(F)c(Cl)c2)c(=O)c2sc3ccccc3c21	/	.	/	/	.
Oc1c(N=Nc2ccccn2)ccc2ccccc12	.	.	.	?	1.3µM
Brc1ccc(-c2ccc(/C=N/Nc3nc4ccccc4[nH]3)o2)cc1	?	7.94µM	?	?	0.849µM
CC(C)c1ccc(-c2cc(C(=O)NN3CCN(C)CC3)c3ccccc3n2)cc1	?	?	?	?	0.6µM
COc1ccc(S(=O)(=O)NCC(c2ccc(N(C)C)cc2)N2CCc3ccccc32)cc1F (stereo not drawn)	/	/	/	/	.
SMILES	Rab9 promoter act	SMN2 splice enh	NPC1 promoter act	ELG1 genotoxic	FLuc counter
CC(C)C[C@H](NC(=O)C1OC1C(=O)O)C(=O)NCCCCN=C(N)N (stereo partly drawn)	.	.	.	/	/
O=C(NC(=S)NCC1CCCO1)c1ccccc1Br (stereo not drawn)	.	.	.	.	.
CCOc1cnc(-c2c(-c3c(F)cccc3Cl)noc2C)o1	.	.	.	.	.
CN(C)c1ccc(C(=O)/C=C/c2ccccc2)cc1	3.16µM	22.4µM	3.98µM	?	1.2µM
COC(=O)c1sc(-c2ccc(Cl)cc2)cc1NC(=O)/C=C/C(=O)O	.	/	.	.	9.5µM
COc1ccc(/C=C/C(=O)NC(=S)Nc2cc([N+](=O)[O-])ccc2O)cc1OC	.	.	.	.	7.6µM
O=[N+]([O-])c1ccc(N/N=C/c2cn(-c3ccccc3)nc2-c2ccccc2)cc1	.	.	.	?	2.69µM
CC(=O)Cc1nsc(NC(=O)c2ccc(-c3ccc(F)cc3)o2)n1	.	.	.	.	6µM
O=C(/C=C/c1ccccc1Cl)c1cccnc1	.	.	.	.	16.9µM
Cc1cccc(NC(=O)c2ccc(NC(=O)c3ccccc3Br)cc2)c1	.	/	.	.	.
COc1ccc(-c2cc3nc[nH]c(=O)c3s2)cc1	2.82µM	12.6µM	?	4.11µM	3.79µM
O=C(c1ccc(Br)cc1)N(Cc1ccco1)c1ccccn1	/	/	/	/	.
CCOc1ccc(CCNC(=O)c2ccc(CS(=O)Cc3ccccc3Cl)o2)cc1 (stereo not drawn)	.	/	.	.	23.9µM
O=C(O)[C@@H](O)[C@@H](O)[C@@H](O)[C@@H](O)c1nc2ccccc2s1	/	.[9.22 µM]	/	/	/
CN(C)c1ccc(C(=O)/C=C/c2ccc(Br)cc2)cc1	.	.	.	.	1.7µM
